# Screening results as filed in PubChem BioAssay.
# Shown are actives, neighbours in structure and some others; about 2.7% of the full set was active somewhere.
# Akt phos inh = Akt phosphorylation inhibition; Neuro2A IGF-stimulated pAkt S473 HTRF, 20 min; stronger effect = lower value; activity change, % for hits at 50 µM; 360,000 tested, 0.32% active; AID 651550; in the data active means activity change below about -80%; inconclusive means mostly about -51% to -80%; further: on the % scale 0 is the no-effect control and ±100 the full control effect
#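 Single-point screen (50 µM final compound) in Neuro2A cells stimulated 20 min with 6 nM IGF at 37 deg C. After lysis, Ser473-phosphorylated Akt read by HTRF (ex 330 nm, em 615/665 nm) as the 665/615 ratio.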
# RXFP1 agonist = agonists of human relaxin receptor RXFP1; Q9HBX9; HEK293T-RXFP1 cAMP TR-FRET, 30 min; response scale: percent of porcine relaxin response, buffer zero; Potency, µM (top dose mostly 57.5 µM), inactives show at the top dose activation, usual class: activators; 370,000 tested, 0.3% active; AID 2676; active means well fitted activation curve with a large enough effect; inconclusive means small, poorly fitted or top-dose-only effect; further: potency means the concentration at half of the fitted maximal effect; on the % scale 0 is the no-effect control and ±100 the full control effect; nearly all actives have a fitted effect of over 60% in size
#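 HEK293 cells stably expressing RXFP1, treated 30 min at 37C with compounds plus PDE4 inhibitor Ro 20174; cAMP measured by HTRF TR-FRET. Normalized to buffer and 29 nM porcine relaxin; EC50 by Hill fit.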
# gsp antag = antagonizes gsp, the McCune-Albright syndrome mutation; AID 624288; Potency, µM (series often up to 76.9 µM), for the others: top-dose activity change, negative = inhibition, hits mostly inhibitors; 340,000 tested, 0.4% active; gsp-mutant cells, cAMP HTRF, 30 min; calls by dose curve; cell line not stated here;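 further: intracellular cAMP measured with PDE inhibitor Ro 20-1724 present during compound exposure; potency means the concentration at half of the fitted maximal effect; on the % scale 0 is the no-effect control and ±100 the full control effect; nearly all actives have a fitted effect of over 65% in size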
#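 HTRF cAMP measurement after 30 min RT detection following 30 min, 37C compound treatment alongside […] (added as 300 uM solution) in G418-selected cells seeded at 2000/well and grown 16–24 h.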
# gsp ag = activates gsp, the McCune-Albright syndrome mutation; gsp mutant cells, cAMP HTRF, 30 min; Potency, µM (top dose mostly 76.9 µM), for inactives: at the top dose activation (cAMP increase), hits mostly activators; 340,000 tested, 0.13% active; active means well fitted activation curve with a large enough effect; inconclusive means small, poorly fitted or top-dose-only effect, or another doubt; inactive means no such curve, though single readings can be large or run the other way; cell line not stated here;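 further: phosphodiesterase inhibitor Ro 20-1724 added with compounds to block cAMP breakdown; potency means the concentration at half of the fitted maximal effect; nearly all actives have a fitted effect of over 60% in size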
#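 Cells stably selected in G418 were plated at 2000/well, grown 16-24 hr, then given compounds in DMSO with the PDE inhibitor […] (300 uM solution added) for 30 min at 37C; cAMP was read by HTRF.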
# ClpP mod = qHTS Assay for Activators of ClpP. ATP-dependent Clp protease proteolytic subunit (Bacillus subtilis (strain 168)), P80244. purified B. subtilis ClpP, FRET peptide cleavage, 20 min. Potency, µM (highest dose often 57.5 µM), without a hit: top-dose activity change, negative = active. 340,000 tested, 1.9% active. AID 651965, 2013; active means well fitted falling curve with a large enough effect; inconclusive means small, poorly fitted or top-dose-only effect; inactive means no such curve, though single readings can be large or run the other way; further: potency means the concentration at half of the fitted maximal effect; the source files actives as falling curves though it sought activators and does not explain the sign; nearly all actives have a fitted effect of over 65% in size
#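 FRET quenching reversal measured ClpP activation: 10 microg/mL B. subtilis ClpP at pH 8 with the FRET-FV decapeptide, read at 430 nm after 320 nm excitation. The 20-min minus 0-min signal was scaled between DMSO/no-enzyme wells and ADEP (5.8 microM final).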
# RXFP1 antagonist = RXFP1 (human) relaxin receptor antagonism. Q9HBX9. HEK293-RXFP1, relaxin-stimulated cAMP HTRF, 30 min; stronger effect = lower value. activity change, negative = inhibition, % at 57.5 µM. 350,000 tested, 0.59% active;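 active means activity change of -60% or lower, but not beyond a set lower limit; inconclusive means change between -60% and -40%, or beyond the set limit; inactive means change above -40%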; further: on the % scale 0 is the no-effect control and ±100 the full control effect
# Active calls of the source: *; i = inactive; ? = inconclusive; / = no result given; [ ] = dose if it differs, or a comment.
SMILES,Akt phos inh,RXFP1 agonist,gsp antag,gsp ag,ClpP mod,RXFP1 antagonist
COc1ccc(-c2cn3ccc4ccccc4c3n2)cc1,i,0.5%,-28.5%,9.6%,28.2µM*,1.0
Cc1[nH]n(-c2ccc([N+](=O)[O-])cc2)c(=O)c1C=NCCN1CCN(C(=O)C(C)C)CC1,i,25.1µM*,-1.4%,?,-1.7%,7.8
CCOc1ccc(Cn2c(-c3ccc(OCC)c(OC)c3)nc3ccccc32)cc1OC,/,27.6%,/,/,-9.8%,5.6
Cc1ccc(NC(=O)C(Cc2ccccc2)NS(=O)(=O)c2cccc3nsnc23)c(C)c1 (stereo not given),/,-4.1%,/,/,-0.7%,-7.3
N#Cc1ccccc1Cn1cc(/C=C/[N+](=O)[O-])c2ccccc21,i,0.7%,-10.0%,6.8%[15.4 µM],-1.0%,-65.0*
Cc1nn(CCCC(=O)NCc2ccc(F)cc2)c(=O)c2nccn12,i,28.2µM*,22.5%,?,-0.7%,0.0
O=C(CCS(=O)(=O)c1ccccc1)Nc1nc2cc3c(cc2s1)OCO3,i,0.2%,50.1µM*,-2.9%,-2.5%,-5.4
Cc1ccc(-c2cc(C(=O)O)c3sc(N4CCCCC4)nc3n2)cc1,i,-0.3%,-29.0%,-5.6%,?,-7.5
CCC12CN3CC(CC)(CN(C1)C3c1ccc(OC(C)C)cc1)C2=O (stereo not given),-111.9%*,-0.7%,-6.5%,-11.1%,-0.5%,-5.2
C=CCn1c(SCC(=O)Nc2sccc2C(N)=O)nc2sc(CC)cc2c1=O,-111.1%*,1.5%,-29.1%,5.5%,-0.9%,-6.7
COC(=O)c1nn(-c2ccccc2)nc1-c1nn(-c2ccccc2)nc1C(=O)OC,i,-0.8%,-5.4%,-19.9%,?,-7.9
COc1cc2cc(CN(Cc3nnnn3Cc3ccccc3)CC3CCCO3)c(=O)[nH]c2cc1OC (stereo not given),i,4.3%,6.6%,7.0%,28.2µM*,-2.5
O=[N+]([O-])c1c(Nc2ccccc2O)ccc2nonc12,i,4.0%,-17.4%,1.4%[15.4 µM],/,-31.3
COc1ccc(C2Nc3ccc(NC(C)=O)cc3C(=O)N2Cc2ccccc2)cc1COc1ccc(NC(C)=O)cc1 (stereo not given),/,/,/,/,4.3%,/
O=C(CCC1COc2ccccc2O1)N1CCCC1 (stereo not given),-100.3%*,0.5%,4.5%,-9.6%,-2.5%,4.9
CCCC(=O)NC(c1ccccc1Cl)c1ccc2cccnc2c1O (stereo not given),i,1.4%,-6.1%,13.7%,/,-81.7*
CCC(Sc1ncnc2c1c(-c1ccccc1)cn2-c1ccc(OC)cc1)C(=O)OC (stereo not given),i,-2.3%,-4.2%,2.2%,31.6µM*,-0.1
c1csc(Cn2c(-c3cccs3)nc3ccccc32)c1,i,3.7%,?,6.4%,31.6µM*,-9.7
CN(C)c1ccc(/C=C2/CCCc3c2nc2ccccc2c3C(=O)O)cc1,/,/,/,/,-7.4%,/
O=C(NCc1n[nH]c(=S)n1-c1ccc(Cl)c(Cl)c1)c1ccc(S(=O)(=O)N2CCCCC2)cc1,i,0.8%,1.0%,-9.1%,/,-60.5*
Cc1ccc(S(=O)(=O)N(C)CC(O)Cn2c3ccccc3c3ccccc32)cc1 (stereo not given),-113.6%*,1.6%,-5.1%,0.0%,-5.9%,-5.1
Cc1ccnc2nc(C(=O)OCC(=O)N(Cc3ccccc3)C(C)(C)C)nn12,i,/,4.2%,3.0%,-3.5%,3.4
O=c1[nH]c2ccc(S(=O)(=O)N3CCC(Cc4ccccc4)CC3)cc2o1,i,1.6%,25.1µM*,8.4%,-1.6%,-5.9
Cc1ccc(-c2noc(CC(=O)c3ccc([N+](=O)[O-])cc3)n2)cc1,i,/,0.6%,15.9%,-3.7%,-8.8
Cc1ccc(S(=O)(=O)N2CCOC2CNC(=O)C(=O)NCCN(C)C)cc1 (stereo not given),i,0.8%,14.2%,3.1%,-1.0%,-5.6
C[C@@H]1CCN(C(=O)[C@H](CCCN=C(N)N)NS(=O)(=O)c2cccc3c2NC[C@H](C)C3)[C@@H](C(=O)O)C1,/,/,/,/,/,10.6
CCCn1c(/C=C/c2ccco2)nc2ccccc21,i,-0.5%,0.7%,-19.5%,-26.7%,-8.1
COC(=O)c1c(NC(=O)c2ccoc2C)sc2c1CCC2,i,4.4%,1.9%,35.5%,31.6µM*,2.8
COC(=O)CCc1c(C)c(C(=O)c2ccc(F)cc2)c2ccccn12,i,25.5%,-22.2%,8.4%[15.4 µM],/,-2.0
